Screen size: about 69,000 compounds; about 8,600 (12%) showed an effect of 50% or more. The sample as a whole holds a higher share of strong results than the screen did.
These compounds were tested on Plasmodium berghei (assay: Screen against P. berghei liver stage (PbLuc), transformed with Luciferase, at 10uM). Conditions: tested at 10 uM.
Assay type: functional, HepG2

Row | Structure (SMILES) | INHIBITION [%]
1 | CC(=O)N1CCC(c2nccnc2-c2ccc(F)cc2)CC1 | 43.6
2 | Cc1noc(C)c1CC(=O)NCC(C(C)C)N1CCOCC1 (stereo not drawn) | 58.2
3 | Cc1noc(C)c1CSC1CCCN(c2cnn(C)c2)C1=O (stereo not drawn) | -41.9
4 | O=C1COc2cc(C(=O)NS(=O)(=O)c3ccc(F)cc3F)ccc2N1 | 33.3
5 | Cc1nc(CC(=O)N2CCCC2c2nc(-c3ccccc3)no2)cs1 (stereo not drawn) | 38.2
6 | Cc1c[nH]nc1C1CCCN(C(=O)Cn2cccn2)C1 (stereo not drawn) | 2.71
7 | O=C(COc1ccccc1F)NCC(O)(c1ccccc1)C1CC1 (stereo not drawn) | -22.7
8 | Cc1cc(C(F)(F)F)cc(=O)n1Cc1nc(C(C)C)no1 | 23
9 | CN(C(=O)c1ccccn1)c1nc2c(s1)CCc1c-2cnn1C | 74.5
10 | CCOCC1CN(C(=O)c2cnoc2C)Cc2cn(CC3CC3)nc21 (stereo not drawn) | -50.8
11 | Cn1cnc2c1C(C(=O)N1CCCC1)N(CC1CC1)CC2 (stereo not drawn) | 0.804
12 | Cc1nc(CNC(=O)NCc2cccnc2N(C)C)cs1 | -27.8
13 | Cc1csc(C(=O)N2CCC(S(C)(=O)=O)CC2)c1 | 43.7
14 | CC(C)c1noc(C(C)S(=O)(=O)Cc2nc(C3CC3)no2)n1 (stereo not drawn) | 70
15 | COCC(=O)NC1CCN(c2cccc(OC(F)(F)F)c2)C1=O (stereo not drawn) | 42.3
16 | CN(C)c1ncc(NC(=O)c2cccc(Nc3cnn(C)c3)c2)cn1 | 36.5
17 | Cc1cnn(CC2CN(CC(=O)Nc3cc(C)no3)CCO2)c1 (stereo not drawn) | -103.725
18 | CCc1cnc(N)nc1NCCN1CCCCC1 | 5.14
19 | Cc1ccc(NC2CCN(C(=O)COCC3CC3)CC2)nn1 | 56.6
20 | CC(=O)Nc1nc(C(=O)NC(C)c2ccc(F)c(F)c2)cs1 (stereo not drawn) | -31.8
21 | Cn1cc(CN2CCc3ccc(=O)n(Cc4ccncc4)c3CC2)cn1 | 20.6
22 | CCc1nnc(Nc2cccc(C3CCN(C(=O)CO)CC3)n2)s1 | 11.1

Row | Structure (SMILES) | INHIBITION [%]
23 | CCC(Nc1cccc(OC)c1)C(=O)NCc1ccc2c(c1)OCO2 (stereo not drawn) | 36.4
24 | COC1CCCN(C(=O)NCC(C)(C)SC)C1 (stereo not drawn) | 32
25 | CCN(C)C1COC2(CCN(C(=O)c3cccc(Cl)c3)CC2)C1 (stereo not drawn) | 0.112
26 | CCc1nccn1C1CCCN(C(=O)COCC(F)(F)F)C1 (stereo not drawn) | 45.6
27 | Cc1ccc(N2C[C@@H]3CN(Cc4csc(C)n4)CCO[C@@H]3C2)nn1 | 42.6
28 | COc1ccc(C(=O)N2CCN(c3cc(CCN)nc(C)n3)CC2)cc1 | 38.5
29 | N[C@@H]1c2ccccc2C2(CCN(c3cnc4ccccc4n3)CC2)[C@H]1O | 44.9
30 | COc1cccc(OCCn2c(C)c(C)oc2=O)c1 | 31.4
31 | COc1ccc(C(C(=O)O)N2CCN(C3CCCC3)CC2)cc1C (stereo not drawn) | 43
32 | Cc1nc(N2CCCC2)nc2c1CCN(C(=O)C1CCC1)CC2 | -21.1
33 | COC1COC2(CCN(Cc3ccccc3C)CC2)C1 (stereo not drawn) | 37.1
34 | COc1cccc(OCC2CCCN(C3CCN(C(C)=O)CC3)C2)c1 (stereo not drawn) | 15.1
35 | O=C(c1ccc2[nH]nnc2c1)N1C[C@H](O)[C@]2(CCCO2)C1 | 4.41
36 | C=CNC(=O)c1nnc2ccc(N3CCOCC3)cc2n1 | 11
37 | c1ccc(CCNc2cccc(C3CCCNC3)n2)cc1 (stereo not drawn) | 34
38 | CC(=O)N1CCC(CCc2ccnc(Nc3ccccn3)c2)CC1 | 40.65
39 | COc1cc(C)c(NC(=O)CCn2cccc2)cc1OC | -23.2
40 | CCOc1cc(F)ccc1NC(=O)N(C)Cc1cnn(C)c1 | 4.71
41 | Cc1cn(CC(=O)Nc2cc(C(C)(C)C)nn2C)cn1 | 16.9
42 | CC(=O)N1C[C@@H](c2ccsc2)[C@@H]2CN(Cc3ccccc3C)CC[C@@H]21 | 64.9
43 | Cc1cc(CN(C)Cc2ccccc2N2CCCCC2)n[nH]1 | 20.2
44 | O=C(c1cc(-c2cccs2)nc2ccccc12)N1CCN(CCO)CC1 | 68.4

Row | Structure (SMILES) | INHIBITION [%]
45 | Cc1ccc(CN2CCn3c(CN4CCN(C)CC4)cnc3C2C)s1 (stereo not drawn) | 24.3
46 | CC(C(=O)N1CCCN(c2ccc(C#N)cc2)CC1)n1cccn1 (stereo not drawn) | 10
47 | Cc1cnc(CCN(C)C(=O)c2cccc(N(C)C)c2)s1 | 33.7
48 | CC(C)c1nccn1C1CCCN(C(=O)c2ccc3nncn3c2)C1 (stereo not drawn) | 36.1
49 | O=C(Cc1cccs1)NCC1(O)CCSC1 (stereo not drawn) | 54.8
50 | CC1CCCN(c2ccc(C(N)=O)cc2NC(=O)CC2=CCNCC2)C1 (stereo not drawn) | 56.3
51 | Cc1ncsc1CN1C[C@@H]2CCCO[C@@H]2[C@H](Nc2ccccn2)C1 | 34.2
52 | Cc1cnn(CCNCc2cc(C)no2)c1 | 38.8
53 | CCc1ncncc1C(=O)NCCNc1ncnc2sccc12 | 41.3
54 | c1cc(CN2C[C@H](OCC3CCOCC3)[C@H]3COC[C@H]32)cs1 | 9.65
55 | Cc1cccc(CN2CCCC(c3nccs3)C2)n1 (stereo not drawn) | 43.6
56 | CC(C)OCCCN(Cc1cnn(C)c1)Cc1ccccn1 | -51.3
57 | Cc1sc(C(=O)NS(C)(=O)=O)cc1-c1ccc(F)cc1 | 32.7
58 | O=C(c1ccncc1)N1CCCC2(CCN(c3cccnc3)C2=O)C1 (stereo not drawn) | -7.7
59 | Cc1nnc2n1CCN(CC(O)CN1CCC(C)CC1)C2 (stereo not drawn) | 78.2
60 | CN(Cc1ccc(O)cc1)C(=O)NCc1nnc2n1CCCCC2 | -9.76
61 | O=S1(=O)NC(c2ccnc(N3CCCC3)n2)=Nc2ccccc21 | 33.2
62 | COc1ccc(C)cc1Nc1nc2c(C)nn(C)c2c(=O)n1C | -2.13
63 | c1cnc2c(-c3nccn3C[C@@H]3CCCN4CCCC[C@H]34)cccc2c1 | 20.2
64 | O=C(c1c[nH]c(=O)c(Cl)c1)N1CCc2ccccc2C1 | -29.6
65 | O=C(NS(=O)(=O)Cc1ccon1)c1ccsc1 | 73.6
66 | CC(=O)c1cccc(NC(=O)N(CC(F)F)C2CC2)c1 | 61.1

Row | Structure (SMILES) | INHIBITION [%]
67 | CC(=O)NCCc1ccc(S(=O)(=O)Nc2ccc(C)cc2F)s1 | -44.2
68 | CNC(=O)c1cccc(CNC(C)c2cc(C)ccc2OC(F)F)c1 (stereo not drawn) | 51.5
69 | CO[C@H]1CN(C(=O)OC(C)(C)C)CC1NCc1ccn(C)c1 (stereo partly drawn) | 39.6
70 | COCC(C)(C#N)NC(=O)COc1ccccc1 (stereo not drawn) | 66.7
71 | CN(Cc1ccco1)[C@@H]1CN(Cc2ccc(F)cc2)C[C@@H]2CCCO[C@@H]21 | 31.8
72 | Cc1ccc2c(n1)N(CCN(C)C)CCN(C(=O)c1ccco1)C2 | 54.4
73 | CCCC1CN(CC(C)C)C(=O)c2cccnc2O1 (stereo not drawn) | 6.34
74 | CNC(=O)NC(=O)CCSCc1cc(Cl)cc2cccnc12 | -51.1
75 | CN(C)C(CNC(=O)c1[nH]nc(C2CC2)c1Br)C1CC1 (stereo not drawn) | -4.15
76 | CCc1noc(C)c1C(=O)N1CCCC(n2nc(C)nc2C)C1 (stereo not drawn) | -19.85
77 | O=C(NCCCN1CCOCC1)c1ccn(COc2ccc(F)cc2)n1 | -41.2
78 | Cc1nc(NC(=O)NCc2nc3cccc(C)c3n2C)oc1C | 38.6
79 | O=S(=O)(c1ccccc1)N1CCCC1c1cc[nH]n1 (stereo not drawn) | 18.9
80 | CNC(=O)c1cc2c(nc1NCC(C)C)CCN(CC1CC1)CC2 | 86.7
81 | O=C(NCc1ccco1)[C@H]1CC[C@@H]2[C@@H](CCN2C2CCC2)O1 | 27.6
82 | COc1cccc(CN2CCN(c3noc(C(C)C)n3)CC2)c1F | -21.8
83 | Cc1cc(CN2CCCC2c2noc(C(C)C)n2)on1 (stereo not drawn) | 47
84 | c1cncc(NCCNC2CCSC2)c1 (stereo not drawn) | 29.7
85 | CC(C)(C)NC(=O)c1cccc(CN2CCS(=O)(=O)CC2)c1 | 47.3
86 | CCCS(=O)(=O)NCc1cccnc1Oc1ccc(C)c(F)c1F | 50.3
87 | COc1ccc(CNC(=O)CCc2c(C)noc2C)cc1F | -4.93
88 | O=C1CO[C@H]2CN(Cc3cccc4[nH]ccc34)C[C@@H]2N1C1CCOCC1 | 26.8

Row | Structure (SMILES) | INHIBITION [%]
89 | CCn1cc(S(=O)(=O)NC(=O)CCc2c[nH]c3ccccc23)cn1 | 61.5
90 | Cc1cccc(NC2CCN(C(=O)Nc3ccncc3)CC2)n1 | 16.8
91 | CC(C)c1nnsc1CN1CCc2[nH]nc(-c3ccc(F)c(F)c3)c2C1 | 70.4
92 | Cc1nc(N2CCCC2)nc2c1CCN(Cc1nccn1C)CC2 | 46.6
93 | COc1ccc(CN2CCC3(CC(C(=O)NCC(C)C)=NO3)C2)cc1 (stereo not drawn) | 78.2
94 | COc1cccc(S(=O)(=O)CCN2CCC3(CC2)OCCO3)c1 | 60
95 | CC1=CCN(C(=O)Nc2ccccc2N2CCOC2=O)CC1 | 32.5
96 | CC(C)N1CCC2(C=C(C(=O)NC3CC3)c3ccccc32)CC1 | -24.5
97 | CCOCCNC(=O)CCC1CCCO1 (stereo not drawn) | 42.1
98 | CSCC(CCO)NC(=O)Nc1ccc(Br)cc1 (stereo not drawn) | 53.8
99 | Cn1nc(C(=O)NCc2cccnc2)c2c1CCS(=O)(=O)C2 | 73.9
100 | O=C(NCCn1nc(-n2cncn2)ccc1=O)c1ccc(F)cc1F | 7.77
101 | CC(C)CS(=O)(=O)CC(=O)NC(C)c1nnc2n1CCC2 (stereo not drawn) | 31.3
102 | COCCNC(=O)[C@@]12CCO[C@@H]1CCN(Cc1ccc(OC)cc1)C2 | 39.2
103 | CCOC(=O)c1ccc(N2CCN(Cc3c(C)nn(C)c3Cl)CC2)nc1 | 74.9
104 | Fc1cnc(N2CC[C@@H]3O[C@@H](COCc4cccnc4)CC[C@@H]32)nc1 | 31.4
105 | Cc1cc(C)n(C2CN(CCc3ccccn3)C2)n1 | 28.2
106 | Nc1nc2cn(C3CCCC3)c(=O)c-2c[nH]1 | 51.8
107 | COc1cccc(CSc2nnc(C)n2CC(N)=O)c1 | -15.1
108 | CC(NC(=O)c1cc(-c2cccc(Cl)c2)no1)C(=O)N(C)C (stereo not drawn) | -21.6

Source: ChEMBL document CHEMBL4513216, “Probing the Open Global Health Chemical Diversity Library for Multistage-Active Starting Points for Next-Generation Antimalarials” (ACS Infect Dis, 2020)
